# Compound activity deposited in PubChem BioAssay by several laboratories.
# Sampled rows, rich in hits. Any-hit rate of the full collection: about 1.2%.
# GC-B act – GC-B (human) receptor activation | AID 1920062 | actives 0.11% (n = 370,000) | P20594 | HEK293-GC-B cells, CNP EC30, cGMP TR-FRET; 0% at EC30 CNP, 100% saturating CNP | activation, % at 10 µM;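 active means activation at 10 µM reaching about 35% in either raw or pattern-adjusted values, limit read from the data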
# PLC-beta3 inh – inhibitors of human phospholipase C beta3; Q01970; Purified PLC-beta3, fluorogenic substrate, fluorescence; inhibition, % at 12.2 µM; actives 0.18% (n = 370,000);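 further: 0% = median of compound wells on plate and 100% = full blocker control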
# NPR1 activator – GC-A (human) enzyme activation. actives 0.14% (n = 370,000). AID 1671463. P16066. activation, % at 10 µM. HEK293 GC-A cells, cGMP TR-FRET, EC30 ANP; 0% at EC30 ANP, 100% saturating ANP; in the data active means activation above about 40%
# PLC-gamma1 inh – PLC-gamma1 (human) inhibition, primary screen | purified PLC-gamma1, fluorogenic substrate, fluorescence | P19174 | inhibition, % at 12.2 µM | actives 0.84% (n = 370,000); in the data active means inhibition above about 9.5%
# PLCg1 ctr – counter-screen for PLC-beta3 inhibitors: inhibitors of human PLC-gamma1; shares compounds with PLC-gamma1 inh; purified PLC-gamma1, fluorogenic substrate, fluorescence; inhibition, % at 12.3 µM; actives 3.1% (n = 3,300); AID 743258; in the data active means inhibition above about 9.5%
# PLCbeta3 conf – confirmation of human PLC-beta3 inhibitors; actives 1% (n = 3,300); inhibition, % at 12.3 µM; purified PLC-beta3, fluorogenic substrate fluorescence; shares compounds with PLC-gamma1 inh
# Numbers without * were called inactive; i = inactive; x = not tested or not shown. Unless noted, no stated cut-off is given here; in the data, active means inhibition above about 11%; inactive means the rest.
SMILES,GC-B act,PLC-beta3 inh,NPR1 activator,PLC-gamma1 inh,PLCg1 ctr,PLCbeta3 conf
COc1cc(C(=O)N2CCCCC2c2cc(C(=O)NC(C)C)no2)cc(OC)c1C (stereo not drawn),2.3,3.7,2.1,13.4*,-2.2,-0.4
NC(=O)C1CCN(CCS(=O)(=O)c2ccc(Cl)cc2)CC1,0.9,-7.1,-4.8,1.5,x,x
CCOC(=O)C1CCN(C(=O)c2cc(C)n(C(C)(C)C)n2)CC1,1.8,-2.6,3.3,10.6*,-1.6,-0.5
N#CCNC1CC(=O)N(c2ccc(F)cc2)C1=O (stereo not drawn),1.5,-4.6,0.6,0.2,x,x
Cc1ccccc1OCC(=O)OCC(=O)N1CCCc2ccccc21,-2.3,0.8,2.3,-0.8,x,x
Cc1cccnc1NC(=O)C(c1ccccc1)c1ccccc1,-5.6,-0.7,2.0,1.9,x,x
COc1ccc(C(C)(C)C)cc1NC(=O)COC(=O)c1cc(SC)ccc1Cl,-8.3,5.4,-7.7,3.5,x,x
CC(=O)Nc1nnc(SCC(=O)NCCOc2ccccc2)s1,-4.5,2.3,-4.7,9.9*,-5.4,0.0
O=S(=O)(Nc1cc(F)ccc1F)c1cccc2nonc12,-2.6,-1.7,1.5,1.1,x,x
CC(C)(C)NC(=O)NC(=O)COC(=O)Cc1c(Cl)cccc1Cl,8.6,-4.8,7.8,9.8*,-0.6,1.8
COc1cc(C(=O)Nc2cccc(-c3nc4ccccc4o3)c2C)cc(OC)c1OC,-1.9,3.7,0.8,13.8*,-5.7,0.2
COc1cccc(C(=O)NNC(=O)CCN2CCN(c3ccccc3)CC2)c1,-3.2,12.8*,-2.9,6.2,-2.1,3.8
C(=N\N1CCN(c2ccccn2)CC1)/c1ccccn1,-0.6,2.9,-4.2,9.7*,-1.9,0.9
COc1ccc(CNCCNC(=O)c2ccco2)c(OC)c1OC,0.2,1.6,1.6,1.8,x,x
CC(=O)c1ccc(-n2c(-c3cc(-c4ccco4)[nH]n3)n[nH]c2=S)cc1,-4.8,0.0,-0.6,1.4,x,x
Cc1nc(S(=O)(=O)c2cccc(Cl)c2)nc2c1CCC2,-2.6,-1.5,2.8,2.6,x,x
Cc1ccc(CN2CCN(/N=C/c3sccc3C)CC2)c(C)c1,-3.3,6.5,-0.4,10.9*,0.2,-0.1
COc1ccc(C(=O)Nc2cc(C)nc3ccccc23)cc1OC,-0.1,1.6,4.9,10.5*,-6.4,-1.6
C=CCn1c(SCC(=O)N(CC)C2CCS(=O)(=O)C2)nc2sc3c(c2c1=O)CCC3 (stereo not drawn),1.9,-6.4,-3.5,0.4,x,x
COc1cc(-c2noc(CCC(=O)Nc3cccnc3)n2)cc(OC)c1OC,0.0,12.7*,-1.3,3.7,-0.6,2.1
CSc1ccccc1NC(=O)CN(C)CC(=O)NCC(=O)Nc1ccc(F)cc1,-6.0,1.2,0.8,-0.1,x,x
NC(N)=N/N=C/c1ccc(OCc2ccccc2)c(OCc2ccccc2)c1,-4.0,-4.0,-14.4,12.2*,4.0,3.7
CCOc1ccc(C(=O)NC(=S)Nc2ccccc2N2CCOCC2)cc1Br,3.0,1.3,7.1,9.9*,2.2,2.7
CCCCNC(=O)C[C@@H]1C[C@@]2(C(=O)OC)CC(C)(C)CC=C2N(Cc2ccccc2)C1=O,-2.9,5.6,-1.6,3.2,x,x
CSCC[C@H](NC(=O)c1ccc2ccccc2c1)C(=O)N1CCC2(CC1)NCCc1[nH]cnc12,-0.2,0.4,1.9,1.2,x,x
SMILES,GC-B act,PLC-beta3 inh,NPR1 activator,PLC-gamma1 inh,PLCg1 ctr,PLCbeta3 conf
CC(=O)c1cccc(NC(=O)C2=CC(c3cccs3)=NS(=O)(=O)N2C)c1,0.9,-7.1,-0.7,-2.6,x,x
Cn1nnnc1SCCNC/C=C/c1ccccc1,2.4,13.2*,-2.9,7.7,-4.7,0.0
COC(=O)C1=C(C)N(Cc2ccc(C(F)(F)F)cc2)C(=NCc2ccccc2)NC1c1cccc(F)c1 (stereo not drawn),-11.4,7.3,-15.0,5.5,x,x
CC(O)c1nc2ccccc2n1CC(=O)N1CCN(c2ccccc2)CC1 (stereo not drawn),5.6,3.7,0.4,10.5*,-6.1,-2.9
O=[N+]([O-])c1cccc(-c2c(-c3ccccc3)ncc3ccc(F)cc23)c1,-4.4,11.3*,-2.4,5.9,-2.0,-2.3
CC(C)OC(=O)CSc1nnc(-c2ccc(Cl)cc2Cl)o1,-1.2,-1.1,28.4,-0.3,x,x
CNC(=O)C(=O)Nc1c(C)cc(C)cc1C,4.3,12.3*,2.2,6.7,-7.3,-5.5
Cc1ccc(C(=O)Cn2c(C(=O)OCCO)cc3ccccc32)cc1,-5.3,-2.0,-4.3,10.7*,-8.9,-6.2
O=C(NC1=C(Nc2ccc(Cl)cc2)C(=O)c2ccccc2C1=O)c1ccccc1,-3.4,5.1,-5.2,4.5,x,x
CC(C)N(Cc1ccccc1)C(=O)CN1C(=O)NC2(CCCC2)C1=O,6.9,4.9,4.3,10.3*,-8.3,-3.9
CC(Oc1ccc(F)cc1)C(=O)Nc1nc(-c2ccccn2)cs1 (stereo not drawn),5.5,-15.9,8.6,-5.8,x,x
COc1ccc(/C=N/NC(=O)C2c3ccccc3-c3ccccc32)cc1,-0.6,-2.3,-4.1,-4.5,x,x
Nc1nccc2c1ncn2C1OC(CO)C(O)C1O (stereo not drawn),0.4,12.4*,3.3,12.4*,-2.2,-0.5
O=C(Cc1ccccc1F)Nc1nc(-c2ccc(F)c(F)c2)cs1,-0.5,-3.2,25.4,1.9,x,x
CCn1c2ccccc2c2cc(NC(=O)COC(=O)c3ccc(C)cc3)ccc21,-4.7,2.8,3.9,1.8,x,x
N/C(=N\NS(=O)(=O)c1ccccc1)c1ccccn1,0.8,-3.9,1.9,0.7,x,x
COC(=O)[C@]12CCCCC=C1N(Cc1ccc3c(c1)OCO3)C(=O)[C@H](CC(=O)NCCc1ccccc1OC)C2,-2.7,1.4,2.3,1.8,x,x
O=S(=O)(N1CCOCC1)N1CCCN(S(=O)(=O)N2CCOCC2)CC1,2.5,5.8,1.6,10.6*,-0.5,4.5
O=c1[nH]n(-c2ccccc2Cl)c(=O)c2ccccc12,5.4,-3.6,-2.4,13.9*,-10.4,-6.7
COc1ccc(NC(=O)Cc2ccc(C)cc2)c([N+](=O)[O-])c1,2.1,14.4*,3.8,8.0,-3.3,5.9
Oc1ccc[n+](CC(O)c2ccccc2)c1 (stereo not drawn),2.5,0.6,0.8,-0.4,x,x
O=C(Nc1ccc(NC(=O)c2cccs2)cc1)c1ccco1,-4.5,3.2,-2.3,-2.2,x,x
Cc1ccc(C(=O)Cn2c(C(=O)O)cc3ccccc32)cc1,3.4,-7.8,0.2,-1.9,x,x
